# This is a sample that favours compounds with a hit; in the whole collection about 2% have one here.
# Beta apoptosis – inhibitors of cytokine-induced beta cell apoptosis, primary screen, luminescence; INS-1E cytokine-induced death, ATP luminescence, 48 h; percent of positive-control rescue, neutral wells zero; protection from apoptosis, % (test concentration not listed); actives 0.8% (n = 300,000); AID 435005, 2010;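 active = Every replicate reaches about 75%, or at least half do and their mean reaches it too, limit read from the data; inconclusive = At least half of replicates reach the limit but their mean does not; inactive = Under half of replicates reach the limit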;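 also: 0% = cytokine-treated negative control wells and 100% = positive control rescue; higher means more ATP so stronger rescue from cytokine killing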
# Jurkat NFkB inh – inhibitors of induced NF-kB luciferase reporter, primary screen, TCR NF-kB activation inhibitor project, cell-based, luminescence, uHTS. Jurkat, PMA/ionomycin-induced NF-kB luciferase reporter. AID 435003, 2010. inhibition, % at 4 µM. actives 0.53% (n = 330,000); in the data active = inhibition above about 50%
# Shn3 inh set2 – reduction of Shn3 3'UTR firefly luciferase signal, primary screen, Schnurri-3 inhibitor project, cell-based, Clone20 osteoblasts, set 2; inhibition, % at 12.5 µM; AID 588674, 2011; actives 0.52% (n = 360,000); Clone20 osteoblast Shn3 3'UTR firefly luciferase, 24 h;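 active = mean inhibition of at least 75% with every replicate also reaching 75%; inconclusive = mean inhibition at least 75% but some replicate below; inactive = mean inhibition below 75%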;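 also: 0% = median of neutral control wells and 100% = pilot-screen positive control compound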
# Calb FLC – C. albicans growth inhibition with fluconazole, primary screen, CaCi-2 strain, Alamar Blue fluorescence; C. albicans CaCi-2 (fluconazole-resistant clinical isolate) + fluconazole, 48 h; growth inhibition, % (test concentration not listed); actives 0.57% (n = 300,000);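 active = growth inhibition above about 58% in most replicates, limit read from the data, passing the limit was not always enough; inconclusive = exactly half the replicates above a set limit; inactive = most replicates below a set limit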;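 also: all wells also contain fluconazole at 8 µg/ml as a sub-toxic cotreatment; 0% = median of DMSO wells and 100% = median of geldanamycin control wells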
# 697 NFkB inh – inhibitors of PMA/ionomycin-induced NF-kB reporter, 697 cells, primary screen, B-cell NF-kB inhibitor project, cell-based, luminescence, uHTS; 697 B-cell NF-kB luciferase reporter, 16 h; inhibition, % at 4 µM; actives 0.33% (n = 330,000); AID 435022, 2010; in the data active = inhibition above about 35%
# The depositor's hits bear a star; ? = inconclusive; . = not tested or not shown.
SMILES,Beta apoptosis,Jurkat NFkB inh,Shn3 inh set2,Calb FLC,697 NFkB inh
O=C1CC(c2cccc(O)c2)Oc2ccccc21 (configuration not stated),-3,-10,-21,.,9
CN(CC(=O)Nc1cccc(F)c1)C(=O)Cn1cnc2c1c(=O)n(C)c(=O)n2C,-2,5,0,1,21
CCC(=O)NC(=S)Nc1ccc(-c2nc3ccc(C)cc3s2)cc1,4,-115,-79,14,-138
CCOC(=O)c1[nH]c2c(c1C)C(=O)CC(c1ccc(OC)c(OC)c1)C2 (configuration not stated),1,-8,-5,19,-12
Fc1ccc(Oc2nc(-c3ccccn3)nc3ccccc23)cc1,77*,-10,0,-5,-35
CCCC(=O)NC(c1ccc(Cl)cc1)c1ccc2cccnc2c1O (configuration not stated),113*,47,85,108*,-24
CN(Cc1ccccc1F)C(=O)COc1ccc(C(=O)c2ccccc2)cc1,3,-10,6,10,-14
Cc1cccc(Nc2nc(-c3cccs3)cs2)n1,4,-142,-52,-21,-138
Cc1cc[n+](CC(=O)c2ccccc2)c2ccccc12,117*,1,-6,15,13
O=[N+]([O-])c1c(NCCCO)cc(Sc2nc3ccccc3s2)c2nonc12,0,-45,90*,39,13
Nc1nn2cc(-c3ccc(Br)cc3)nc2c2ccccc12,8,-91,-148,99*,-90
CNc1cc([N+](=O)[O-])ccc1N/C=C/C(=O)c1cccs1,5,-11,-27,21,1
COc1c(Cl)c(=O)oc2ccc(Cl)cc12,.,.,-11,.,.
COc1ccc([C@H]2/C=C\CN(C(=O)C3CC3)[C@@H](C)C(=O)N2Cc2ccc(F)cc2)cc1,-4,19,-9,1,11
Cc1c(N/N=C(\C#N)C(=O)c2ccccc2)c(=O)n(-c2ccccc2)n1C,.,.,89*,0,.
COc1ccc2c(c1)C(=O)[C@@H](O)[C@H](c1ccc(OC)c(Br)c1)O2,77*,-30,27,-15,-11
CC(C)(C)c1cc(NCCCn2ccnc2)n2ncc(-c3ccccc3)c2n1,114*,-95,.,36,-173
CC(C)C1C(=O)N(Cc2cn(CCC3OCCO3)nn2)CCS(=O)(=O)N1Cc1ccc(-c2ccc(F)cc2Cl)cc1 (configuration not stated),.,.,26,.,.
CC1=Nc2cc(C(=O)O)ccc2Sc2ccc(Br)cc21,-1,-1,-1,.,30
COc1ccc(C2=CSC3=NNC4(CCCCC4)NN23)cc1,-5,-9,7,112*,-7
O=C(COc1ccc2c(c1)CCC2)N1CCN(c2cccc(C(F)(F)F)c2)CC1,-12,4,23,112*,-1
O=[N+]([O-])c1ccc(/C=N/Nc2ccnc3cc(Cl)ccc23)o1,107*,1,-5,-22,21
COc1ccc(C#Cc2cnc3c(c2)C(=O)N([C@@H](C)CO)C[C@@H](C)[C@@H](CN(C)CC2CCOCC2)O3)cc1,.,.,-27,.,.
COc1cccc(C(=O)Oc2c(Br)cc(Br)cc2/C=N/NC(=O)c2cc(C)[nH]n2)c1,81*,13,82,-7,30
Cc1ccc(C)c(S(=O)(=O)NCc2ccc(C(=O)NCc3ccco3)cc2)c1,6,0,3,-2,14
CC(=O)N/C(=C\c1ccc(F)cc1)C(=O)N(C)C,-1,-4,-11,3,18
O=C(NNc1ccc(Cl)cc1)C1CCC1,-14,16,7,85*,1
Cc1cccc(C(=O)O/N=C/c2c(N3CCOCC3)n(C)c3ccccc23)c1,97*,17,.,83*,-16
